# In PubChem BioAssay AID623868 (Vanderbilt High Throughput Screening Facility, 2012):
# The campaign covered roughly 2,100 compounds. About 760 (36%) were called active. Not all results are given here. Values without a mark were called inactive.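 Rule for the calls: active = thallium-flux fluorescence traces judged by eye to show enhanced or reduced glutamate response, manual score 1 or -1, so both directions (some results past the limit were not filed as active); inactive = the rest, including fluorescent or raised-baseline compounds.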
# Assay: non-GIRK thallium flux modulation in mGlu8 cells, confirmation, counter-screen for GIRK activator project, cell-based, HEK-293 rmGlu8, no GIRK (AID 623868);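 note: extra codes mark interference with 3 for fluorescent and 4 for baseline rise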
# Settings: thallium flux fluorescence, at 10 µM, actives lie on both sides, codes: 1 enhancer, -1 blocker, 0 none, thallium stimulus containing EC20 glutamate
row,Compound,manual score
1,COc1ccc(Br)cc1CNC(=O)Nc1cccs1,0
2,CN=c1scc(-c2cccs2)n1/N=C/c1ccc(O)c(O)c1O,0
3,O=c1[nH]c2ccc(Cl)cc2c(=O)n1Cc1ccco1,0
4,CCOC(=O)C1=C(C)Nc2nnnn2C1c1ccccc1Cl (stereo not given),-1 (active)
5,O=C(c1ccc2nccnc2c1)N1CCN(Cc2ccc3c(c2)OCO3)CC1,0
6,CCCCCc1nnc(NC(=O)Cc2cccs2)s1,0
7,CCOc1ccccc1NC(=O)Nc1cccc(C(C)=O)c1,0
8,c1ccc(-c2nnc3n2NC(c2ccc4c(c2)OCO4)S3)cc1 (stereo not given),1 (active)
9,Cc1sc2ncnc(SCc3ccco3)c2c1C,0
10,COc1c2occc2c(OC)c2c(=O)cc(C(F)(F)F)oc12,0
11,COc1ccccc1C1=Nn2c(nnc2C2CCCCC2)SC1,0
12,O=C(CSc1nnc2ccccn12)Nc1nsc(-c2ccccc2)n1,0
13,O=C1CCC(/C=C/c2ccccc2)=NN1Cc1ccc(Cl)c(Cl)c1,0
14,CCOC(=O)c1c(NC(=S)NC)sc2c1CC(C)(C)SC2,1 (active)
15,COC(=O)NC(=S)Nc1ccc(Oc2ccc(Cl)cc2Cl)c(Cl)c1,1 (active)
16,Cc1conc1NC(c1cccs1)c1ccc2cccnc2c1O (stereo not given),0.5
17,CCCOc1nc2c(c(=O)n(C)c(=O)n2C)n1Cc1cccc2ccccc12,0
18,C/C(CC(=O)NC(C)C)=N\NC(=O)COc1cc(C)c(Br)cc1Br,0
19,CCOC(=O)c1c(NC(=S)Nc2ccccc2)sc2c1CCCCC2,1 (active)
20,O=C(NC(=S)Nc1ccccc1)c1csnn1,1 (active)
21,Brc1ccccc1-c1nnc2sc(-c3ccc4c(c3)OCCO4)nn12,-1 (active)
22,Cc1ccccc1C(=O)NC(=S)Nc1ccc(Oc2ccc(Cl)cc2)cc1,0
23,CCC(=O)c1ccc(N2CCN(C(=O)c3cc([N+](=O)[O-])ccc3N3CCN(C)CC3)CC2)c(F)c1,0
24,CCn1c(NC(=O)Nc2cccc(C)c2C)cc2sccc21,0

row,Compound,manual score
1,O=C(NC(=S)Nc1ccccc1Cl)c1csnn1,1 (active)
2,CCCC1=C(C(=O)OCC)C(c2ccc(F)cc2)n2ncnc2N1 (stereo not given),-0.5
3,CCOC(=O)Cn1c(=O)oc2cc(S(=O)(=O)Nc3ccc(N(CC)CC)cc3C)ccc21,0
4,Cc1ccccc1OCC(=O)Nc1ccccc1N1CCOCC1,-0.5
5,Cc1sc2nc(C(C)C)nc(SCC(=O)N3c4ccccc4CC3C)c2c1C (stereo not given),1 (active)
6,COc1ccc(-c2ccnc3nc(Sc4ncc(C(F)(F)F)cc4Cl)nn23)cc1,0
7,CSC1=N/C(=C\c2ccc(Br)o2)C(=O)S1,0
8,Oc1[nH]c2ccccc2c1N=NC(=S)NCCc1ccccc1,1 (active)
9,CCOc1ccc(C(C)=O)cc1N1C(=O)C2C(C1=O)C1C=CC2C12CC2 (stereo not given),0
10,COc1cccc(NC(=O)CC2COc3ccccc3O2)c1 (stereo not given),0
11,O=C1Nc2ccccc2C12OCC1(CO2)COC2(OC1)C(=O)Nc1ccccc12 (stereo not given),0
12,COC(=O)c1sc(NC(=S)NC(=O)c2cccc(C)c2)nc1C,1 (active)
13,CN1CCN(C(=S)NC(=O)/C=C/c2cccc3ccccc23)CC1,0
14,S=c1[nH]nc(-c2ccco2)n1/N=C/c1cccc(Cl)c1Cl,1 (active)
15,Cc1sc2c(c1C)CN(C1CC(C)(C)NC(C)(C)C1)CN2C(=O)c1ccco1,0
16,COc1ccccc1-n1cnnc1SCC(=O)c1cc(C)n(Cc2cccs2)c1C,0
17,Cc1ccccc1C(=O)Nc1nc(=S)ss1,1 (active)
18,O=C(NCCN1CCN(C(=O)Nc2ccccc2)CC1)Nc1ccccc1,0
19,O=C(NC(=S)Nc1ccc(N2CCCCC2)c(Cl)c1)c1cccs1,1 (active)
20,S=C1NC2=C(CCCC2)C2(CCCCC2)N1,0
21,CCC1(c2ccc(Cl)cc2)NC(=S)N(c2ccccc2)N1 (stereo not given),1 (active)
22,COC(=O)C(C)N(C(=O)c1cccc2ccccc12)c1c(C)cccc1C (stereo not given),-1 (active)
23,CC12CN(Cc3ccccc3)CC(C)(CN(Cc3ccccc3)C1)C2=NO,0
24,CCc1ccccc1N(C)C(=O)CCc1nc(-c2ccc(C)cc2)no1,0

row,Compound,manual score
1,COC(=O)c1ccc(CSc2nc3c(c(=O)n2-c2ccc(F)cc2)SCC3)o1,-1 (active)
2,Cc1sc2nc(CN3CCCC3)nc(N3CCN(S(=O)(=O)c4cccs4)CC3)c2c1C,0
3,COc1cc(OC)cc(C(=O)NC(=S)N2CCN(c3ccc(C(F)(F)F)cc3[N+](=O)[O-])CC2)c1,1 (active)
4,COc1ccc(N/C(C)=C2/C(=O)C(=O)N(CCO)C2c2ccc(Br)cc2)cc1 (stereo not given),0
5,O=C(Nc1ccc(F)c(F)c1)NC1CCCCC1,0
6,CC(Nc1nc(N2CCCC2)nc2ccccc12)c1ccccc1 (stereo not given),0
7,Cc1ccc(C)n1-c1ccc(-c2nnco2)cc1,0
8,CCc1c(C)sc(NC(=O)CCc2ccc(OC)cc2)c1C(N)=O,0
9,C=CCN(CC=C)C(=S)NC(=O)c1ccc(-c2ccccc2)cc1,1 (active)
10,COc1ccccc1NC(=O)c1cc(C(=O)Nc2ccccc2OC)cc(N2C(=O)CCC2=O)c1,0
11,Cc1cccc(NC(=O)CN(c2ccc(C(C)C)cc2)S(=O)(=O)c2c(C)nn(C)c2C)n1,0
12,CC1CCN(c2ccc(NC(=S)NC(=O)c3ccco3)cc2)CC1,1 (active)
13,CC1(C)CC2CC(C)(CN2C(=S)NC(=O)c2ccccc2Cl)C1 (stereo not given),1 (active)
14,C=CCOn1c(=O)c(-c2cccs2)[n+]([O-])c2ccccc21,3
15,CC1CCCN(C(C(=O)Nc2ccc3c(c2)OCO3)c2ccccc2)C1 (stereo not given),-0.5
16,O=c1c2ccc(Cl)cc2nc(-c2cccc(C(F)(F)F)c2)n1O,1 (active)
17,COC(=O)c1cc2sccc2n1CC(=O)N1CCCc2ccccc21,0
18,CC1CCCC(NC(=S)Nc2ccc(SC(F)F)cc2)C1C (stereo not given),0
19,FC(F)(F)c1ccc2nnc(-c3c(Cl)cccc3Cl)n2c1,0
20,O=C(Oc1ccccc1)c1cccc(COC(=O)c2cnccn2)c1,-1 (active)
21,CC(=O)Nc1ccc(S(=O)(=O)NC(C(=O)O)C2=CCC=CC2)cc1 (stereo not given),0
22,Cc1ccc(S(=O)(=O)c2c(C)cc(C)nc2Cl)c(C)c1,0
